Test [1] has as its target Lysosomal acid glucosylceramidase (Homo sapiens) (UniProt P04062). As to the kind of experiment: Glucocerebrosidase-p2 (AID 348; in the data active = potency below about 10 µM; also: potency is read from the fitted curve at half-maximal effect). Particulars: purified GBA, blue fluorogenic substrate, 40 min. The procedure, abridged:
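Compounds titrated from 0.6 nM upwards against 0.2 nM enzyme in pH 5.9 citric acid/KH2PO4, taurocholate, tween-20; blue fluorogenic substrate 80 uM, 40 min room temperature, stopped and read Ex 365/Em 440 for AC50.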

A short description of test [2]: AP1 Signaling Pathway (AID 357).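 Also: ME-180 reporter cells stimulated with EGF at its EC50 level; % is scaled to controls: 0 for no effect and ±100 for the full control effect.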 Particulars: ME-180 AP-1-bla reporter, EGF-induced, beta-lactamase ratio, 5 h; at 7.69 µM (top of the series) unless noted. Put shortly:
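Titration-series screen for positive or negative modulators of EC50 EGF-induced signaling in ME-180 cells carrying an AP-1-driven beta-lactamase reporter. After 5 hours at 37 degrees Celsius, CCF4 460nm/530nm emission ratio gave %Activity; AC50 values derived.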

Test [3] addresses Cytochrome P450 1A2 (Homo sapiens) (UniProt P05177). As to the kind of experiment: p450-cyp1a2 (AID 410; calls by dose curve;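 also: -100% = full effect of reference inhibitor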). Particulars: recombinant CYP1A2, luciferin-ME demethylation, luminescence; series mostly up to 57 µM. The procedure, abridged: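 Inhibition was calculated relative to 57 uM furafylline (full inhibition). The reaction used human CYP1A2 at 20nM with Luciferin-ME at its Km, 100uM, driven by an NADPH-regenerating system for 60 min at room temperature.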

The nature of test [4]: NFAT Signaling Pathway (AID 444).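 Also: carbachol stimulus at about its EC50 of 1 µM final; % is scaled to controls: 0 for no effect and ±100 for the full control effect.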 Particulars: Jurkat NFAT-bla M1, carbachol, beta-lactamase ratio, 5 h; at 7.69 µM (top of the series) unless noted. The procedure, abridged:
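Jurkat cells with NFAT-driven β-lactamase reporter and co-expressed M1 receptor, stimulated with carbachol (final 1 uM, ~EC50), compound titration, 5 h at 37 °C. CCF4 loaded 1 h at RT; 460/530 nm ratio gave %activity and AC50.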

Test [5] is described as follows: Stat Signaling Pathway (AID 446).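 Also: ME-180 cervical cancer cells given 40 pM IL-6 alongside compound; SIE-controlled beta-lactamase reporter measured as 460/530 nm FRET emission ratio; % is scaled to controls: 0 for no effect and ±100 for the full control effect.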 Particulars: ME-180 SIE beta-lactamase reporter, IL-6 stimulated, 5 h; at 7.69 µM (top of the series) unless noted. The procedure, abridged: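 ME-180 SIE-bla cells; overnight plating; cpd + IL-6 40 pM, 5 h, 37 C; LiveBLAzer 2.5 h RT; 460/530 nm emission ratio. Normalized to 300 pM IL-6 and 125 nM JAK inhibitor controls.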
Test [6] concerns the target Glucocorticoid receptor (Homo sapiens) (UniProt P04150). As to the kind of experiment: GR-EFC Redistribution (AID 451; calls by dose curve; also: potency is read from the fitted curve at half-maximal effect). Particulars: CHO-K1 GR-EFC translocation, beta-gal luminescence, 2 h. Put shortly: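 CHO-K1 cells expressing nuclear EA and GR-ED fragments of b-gal; compounds titrated up to 46 uM final, 2 h at 37 C. GR nuclear translocation read as complemented b-gal luminescence after 1 h RT detection.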

Test [7] concerns the target Mitogen-activated protein kinase 10 (Mus musculus) (UniProt Q61831). As to the kind of experiment: JNK3 AlphaScreen Assay (AID 530).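 Also: kinase came from lysate of stimulated human HepG2 cells; signal reports phosphorylation of biotinylated GST-cJun 1-79 at Ser73 with 10 µM ATP; % is scaled to controls: 0 for no effect and ±100 for the full control effect.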 The conditions noted are these: JNK3 lysate, c-Jun phosphorylation; series mostly up to 57.1 µM. Put shortly: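 qHTS format: compounds tested as titrations against IL-1beta/TNF-alpha-activated HepG2 lysate JNK3 with biotin-GST-cJun substrate and 10 uM ATP at room temperature. Loss of anti-phospho-cJun AlphaScreen signal indicates inhibition.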

Test [8] addresses 3',5'-cyclic-AMP phosphodiesterase 4B (Homo sapiens) (UniProt Q07343). The test can be described thus: qHTS Assay for Inhibitors of PDE-IV (AID 607; active = well fitted activation curve with a large enough effect in the main read-out, with a control signal flat, not every such curve was filed as active; also: % of control where 0% means no effect). Particulars: HEK293 ACTOne CNG channel cells, membrane potential fluorescence; series mostly up to 22.9 µM. The procedure, abridged:
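ACTOne HEK293 cells carry a modified cAMP-gated CNG channel and express endogenous PDE4; plated 1000 cells/well, compounds up to 22.9 uM final. Membrane-potential dye fluorescence (ex 535/em 590) was read; parental cells received 10 uM forskolin + 100 uM RO 20-1724.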

The nature of test [9]: qHTS Assay for Lipid Storage Modulators (AID 1519; calls by dose curve). Particulars: Drosophila S3 cells, BODIPY lipid droplet/cell ratio, laser cytometry, cells loaded with oleic acid; for activity change, negative = inhibition: at 57.5 µM (top of the series). The procedure, abridged: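 Cells seeded at 5,000 per well were treated with compounds over a concentration series and loaded with oleic acid (400 uM, as added). Lipid droplet fluorescence (488 nm excitation, 500-530 nm channel) was read by laser-scanning cytometry and normalized to 20 uM Triacsin C.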

A short description of test [10]: Primary qHTS for small molecule stabilizers of the endoplasmic reticulum resident proteome: Secreted ER Calcium Modulated Protein (SERCaMP) assay (AID 1508630; active = well fitted inhibition curve with a large enough effect; also: % is scaled to controls: 0 for no effect and ±100 for the full control effect). Particulars: SH-SY5Y GLuc-SERCaMP (Gaussia luciferase released on ER calcium loss) secretion, thapsigargin, luminescence; series mostly up to 38.4 µM. Put shortly:
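GLuc-SERCaMP-expressing SH-SY5Y cells, pretreated 16 h with compound, are challenged with thapsigargin to empty ER calcium stores; after 4 h, coelenterazine is added directly to the medium and luminescence is imaged.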

Where [11] appears, read: measured here: cell count channel max response.
Setting [12] is: measured here: lipid channel max response.

Inconclusive results are not listed. Activity calls are given as the source filed them. Unless noted, calls follow the shape of the dose curve; as a rule, active = well fitted curve in either direction with a large enough effect (not every such curve was filed as active); inconclusive = small, poorly fitted or top-dose-only effect, or another doubt; inactive = flat fitted curve, though single readings scatter.

Sequence of 3',5'-cyclic-AMP phosphodiesterase 4B (Homo sapiens) (Q07343 whole entry, looked up): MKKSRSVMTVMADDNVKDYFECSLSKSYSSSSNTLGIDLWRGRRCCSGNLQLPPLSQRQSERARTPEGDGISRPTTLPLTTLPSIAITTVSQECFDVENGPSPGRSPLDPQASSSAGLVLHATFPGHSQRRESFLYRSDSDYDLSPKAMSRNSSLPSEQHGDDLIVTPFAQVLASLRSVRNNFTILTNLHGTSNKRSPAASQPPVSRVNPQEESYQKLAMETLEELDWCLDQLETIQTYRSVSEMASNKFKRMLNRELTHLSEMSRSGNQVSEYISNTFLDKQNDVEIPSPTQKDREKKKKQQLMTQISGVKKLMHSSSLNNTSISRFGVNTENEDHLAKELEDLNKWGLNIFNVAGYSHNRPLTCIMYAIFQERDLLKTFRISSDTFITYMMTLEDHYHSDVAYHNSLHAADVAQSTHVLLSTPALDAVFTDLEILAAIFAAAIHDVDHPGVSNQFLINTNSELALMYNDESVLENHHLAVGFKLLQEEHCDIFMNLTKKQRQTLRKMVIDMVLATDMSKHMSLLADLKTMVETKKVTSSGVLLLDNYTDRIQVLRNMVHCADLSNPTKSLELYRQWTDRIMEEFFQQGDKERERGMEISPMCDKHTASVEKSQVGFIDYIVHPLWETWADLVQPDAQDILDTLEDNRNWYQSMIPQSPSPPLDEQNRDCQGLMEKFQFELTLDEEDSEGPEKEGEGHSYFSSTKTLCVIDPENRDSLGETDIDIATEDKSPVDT
Sequence of Glucocorticoid receptor (Homo sapiens) (P04150 whole entry, looked up, the tested form may be a part): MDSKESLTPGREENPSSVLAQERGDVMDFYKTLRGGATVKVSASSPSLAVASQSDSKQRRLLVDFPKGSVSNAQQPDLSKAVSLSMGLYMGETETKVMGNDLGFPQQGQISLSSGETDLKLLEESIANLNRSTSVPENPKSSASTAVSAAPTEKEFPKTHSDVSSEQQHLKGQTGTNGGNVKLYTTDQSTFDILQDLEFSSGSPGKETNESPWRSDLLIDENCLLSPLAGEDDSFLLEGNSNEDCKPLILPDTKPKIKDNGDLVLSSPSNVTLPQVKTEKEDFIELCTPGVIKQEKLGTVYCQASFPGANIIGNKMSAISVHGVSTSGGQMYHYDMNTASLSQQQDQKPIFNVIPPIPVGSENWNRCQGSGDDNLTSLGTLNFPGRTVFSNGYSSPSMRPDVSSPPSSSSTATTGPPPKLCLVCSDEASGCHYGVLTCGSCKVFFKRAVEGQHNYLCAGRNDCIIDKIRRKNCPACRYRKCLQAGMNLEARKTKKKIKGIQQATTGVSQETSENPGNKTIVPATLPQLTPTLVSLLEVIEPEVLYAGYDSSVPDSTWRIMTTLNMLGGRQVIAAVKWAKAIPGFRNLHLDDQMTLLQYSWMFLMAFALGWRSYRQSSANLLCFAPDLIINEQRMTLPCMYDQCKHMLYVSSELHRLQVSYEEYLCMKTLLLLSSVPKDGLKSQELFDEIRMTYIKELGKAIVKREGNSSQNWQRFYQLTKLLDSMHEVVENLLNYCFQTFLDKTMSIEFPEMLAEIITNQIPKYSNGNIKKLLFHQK
Sequence of Cytochrome P450 1A2 (Homo sapiens) (P05177 whole entry, looked up): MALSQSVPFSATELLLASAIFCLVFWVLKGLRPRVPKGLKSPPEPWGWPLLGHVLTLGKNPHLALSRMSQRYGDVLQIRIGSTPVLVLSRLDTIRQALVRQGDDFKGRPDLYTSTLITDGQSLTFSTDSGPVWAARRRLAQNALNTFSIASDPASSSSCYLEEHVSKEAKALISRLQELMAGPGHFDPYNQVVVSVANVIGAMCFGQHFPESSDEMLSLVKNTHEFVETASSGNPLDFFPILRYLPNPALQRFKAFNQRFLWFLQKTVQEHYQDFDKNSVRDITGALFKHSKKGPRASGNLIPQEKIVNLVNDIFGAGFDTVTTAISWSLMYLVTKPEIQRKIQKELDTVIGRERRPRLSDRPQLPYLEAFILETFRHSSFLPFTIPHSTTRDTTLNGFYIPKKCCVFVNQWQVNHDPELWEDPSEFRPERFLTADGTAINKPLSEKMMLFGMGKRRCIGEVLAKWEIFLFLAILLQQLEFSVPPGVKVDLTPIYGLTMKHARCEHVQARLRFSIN
Sequence of Lysosomal acid glucosylceramidase (Homo sapiens) (P04062 whole entry, looked up): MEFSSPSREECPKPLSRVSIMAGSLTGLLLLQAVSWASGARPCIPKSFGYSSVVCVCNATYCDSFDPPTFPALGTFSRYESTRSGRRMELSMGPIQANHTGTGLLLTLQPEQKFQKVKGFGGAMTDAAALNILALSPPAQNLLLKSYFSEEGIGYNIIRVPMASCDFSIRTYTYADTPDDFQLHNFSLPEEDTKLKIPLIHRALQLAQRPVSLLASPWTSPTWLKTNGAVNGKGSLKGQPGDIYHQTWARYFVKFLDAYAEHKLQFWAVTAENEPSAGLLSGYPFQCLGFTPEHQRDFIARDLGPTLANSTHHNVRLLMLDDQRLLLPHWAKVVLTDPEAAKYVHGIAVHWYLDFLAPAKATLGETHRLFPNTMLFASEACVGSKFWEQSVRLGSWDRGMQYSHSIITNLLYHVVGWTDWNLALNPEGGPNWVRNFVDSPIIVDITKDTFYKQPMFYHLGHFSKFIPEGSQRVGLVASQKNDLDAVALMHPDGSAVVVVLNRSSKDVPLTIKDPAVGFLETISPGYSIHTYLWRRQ

Consider `O=C(Nc1ccccc1)N1CCC2(CC1)CCN(C(=O)c1csnn1)CC2`, for which the Potency in [1] was > 11.4 µM (inactive); in test [6] it was > 46 µM (inactive). The values for the activity change, negative = inhibition in test [2], in test [4] and in [9] were -1.74% (inactive), 11.2% (inactive) and 4.48% (inactive), respectively. The Potency result in test [3], in test [8] and in test [10] was “inactive” throughout. Moreover, the activity, negative = inhibition in test [5] is -9.72% (inactive). Besides, the compound was classed as inactive in test [7]. Besides, the max response in [9] (setting [11]) was found to be 16.6%; in test [9] (setting [12]) it was 23.2%.
Take `CC(C)CN1CCC2(CC1)CCN(C(=O)c1csnn1)CC2`: the Potency was > 11.4 µM (inactive) in test [1] and > 46 µM (inactive) in test [6]. For the same compound, the activity change, negative = inhibition in test [2] was -3.75% (inactive); in test [4], -21.7% (inactive); in test [9], -1.92% (inactive). Moreover, the Potency result in test [3], in test [8] and in [10] was “inactive” throughout. Also, in [5], the activity, negative = inhibition is -16.4% (inactive). Also, in test [7], the compound was called inactive. The max response in test [9] (setting [11]) is -3.14%; in test [9] (setting [12]) it was -1.99%.
With `O=C(Nc1cccc(F)c1)N1CCC2(CCNCC2)CC1`, the figures for the Potency in test [1] and in test [6] were > 11.4 µM (inactive) and > 46 µM (inactive), respectively. Besides, the activity change, negative = inhibition in [2] was -5.25% (inactive); in [4] it was -3.25% (inactive); in test [9], 2.6% (inactive). In addition, the Potency result in [3], in test [8] and in test [10] was “inactive” throughout. Also, the activity, negative = inhibition in test [5] was -4.9% (inactive). For the same compound, the compound was classed as inactive in test [7]. Moreover, the values for the max response in test [9] (setting [11]) and in [9] (setting [12]) were 17.4% and 23.2%, respectively.
Consider `O=S(=O)(c1ccccc1)N1CCC2(CC1)CN(c1ncccn1)C2`, for which the Potency in test [1] is > 11.4 µM (inactive); in test [6] it was > 46 µM (inactive). For the same compound, the values for the activity change, negative = inhibition in test [2], in [4] and in test [9] were -2.52% (inactive), 26.7% (inactive) and 4.75% (inactive), respectively. The Potency result in [3], in test [8] and in [10] was “inactive” throughout. Moreover, the activity, negative = inhibition in test [5] was -1.43% (inactive). For the same compound, the outcome in test [7] was inactive. Further, the max response in [9] (setting [11]) was determined as 14.7%; in test [9] (setting [12]), 20.8%.
With `COC(=O)N1CCC2(CC1)CN(C(=O)Nc1cccc(C#N)c1)C2`, the Potency is > 11.4 µM (inactive) in test [1] and > 46 µM (inactive) in test [6]. Further, the activity change, negative = inhibition is 2.52% (inactive) in test [2], 6.57% (inactive) in test [4] and 4.73% (inactive) in [9]. The Potency result in test [3], in [8] and in test [10] was “inactive” throughout. In addition, the activity, negative = inhibition in test [5] was -1.88% (inactive). For the same compound, in test [7], the outcome was inactive. The max response is -0.334% in test [9] (setting [11]) and 8.67% in test [9] (setting [12]).
As to `CC(C)NC(=O)N1CCC2(CC1)CCN(C(=O)c1ccco1)CC2`, the Potency in test [1] is > 11.4 µM (inactive); in [6], > 46 µM (inactive). In addition, the activity change, negative = inhibition in test [2] is -2.03% (inactive); in test [4], 12% (inactive); in test [9], 3.89% (inactive). Moreover, the Potency result in [3], in [8] and in test [10] was “inactive” in each case. The activity, negative = inhibition in [5] was 8.93% (inactive). In addition, the compound was called inactive in [7]. The values for the max response in test [9] (setting [11]) and in [9] (setting [12]) were 8.07% and 11.7%, respectively.
`Cn1cccc1C(=O)N1CCC2(CC1)CN(C(=O)Nc1ccccc1)C2`: the Potency in test [1] is > 11.4 µM (inactive); in test [6], > 46 µM (inactive). Moreover, the figures for the activity change, negative = inhibition in test [2], in [4] and in test [9] were -4.26% (inactive), 8.61% (inactive) and 5.97% (inactive), respectively. For the same compound, the Potency entry in test [3], in test [8] and in test [10] was “inactive” in each case. In test [5], the activity, negative = inhibition is -5.03% (inactive). For the same compound, in test [7], the compound was classed as inactive. In addition, the max response was determined as 8.17% in test [9] (setting [11]) and 14.5% in test [9] (setting [12]).

Values taken from PubChem BioAssay (NCATS).
